The text below walks through data of PubChem BioAssay (EPA / NIEHS).

Records with an inconclusive call do not appear. Calls of active or inactive are those of the source. Rule for the calls: active = hit-call score of the fitted dose curve at least 0.9, where 1 is the maximum; inconclusive = response in the unintended direction; inactive = score below 0.9.

Read-out in this assay: ABC Transporter (ABCB1), ABCB1 (gene 5243)
The experiment in a line: CLD_ABCB1_6hr: CellzDirect (CLD) Gene Expression Assay for ABC Transporter (ABCB1) at 6 hours (AID 2283659).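 Note: hits raise ABCB1 transcript above the DMSO vehicle baseline.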 The protocol: CLD_6hr is a cell-based, multiplexed-readout assay that uses hepatocyte, a human liver primary cell, with measurements taken at 6 hours after chemical dosing in a 96-well plate.CLD_ABCB1_6hr is one of 16 assay component(s) measured or calculated from the CLD_6hr assay. It is designed to make measurements of mRNA induction, a form of inducible reporter, as detected with chemiluminescence signals by Quantitative Nuclease Protection Assay (qNPA) technology.Data from the assay component CLD_ABCB1_6hr was analyzed at the endpoint, CLD_ABCB1_6hr, in the positive analysis fitting direction relative to DMSO as the negative control and baseline of activity. Using a type of inducible reporter, gain-of-signal activity can be used to understand changes in the reporter gene as they relate to the gene ABCB1. Furthermore, this assay endpoint can be referred to as a primary readout. To generalize the intended target to other relatable targets, this assay endpoint is annotated to the transporter intended target family, where subfamily is ABC transporter.
Human hepatocyte cultures were treated daily for two consecutive days with fresh dosing solutions containing appropriate concentrations of the 320 ToxCast chemicals (chemical identities were blinded to CellzDirect and other ToxCast collaborators), vehicle control (0.2% DMSO), and positive control inducers as summarized in Table 1. Due to the large number of treatment groups and chemicals examined, the ToxCast chemicals were divided into two groups (spanning two independent cultures of hepatocytes from separate donor preparations (Hu778: ToxCast plates 1 and 2; Hu776: ToxCast plates 3 and 4). Each preparation of human hepatocyte cultures was treated with respective vehicle control, medium only control, set of six positive controls/reference chemicals for the five hepatic receptor pathways, and a subset of eight of the ToxCast chemicals (indoxacarb, pyrithiobac-sodium, norflurazon, cyhalofop-butyl, methomyl, thiram, acetochlor, and propiconazole). These replicate data, coupled with internal replicates designed within the blinded ToxCast chemical library, provided additional data to evaluate interindividual differences between hepatocyte preparations and their potential impact on chemical profiles.Cell morphology and integrity were evaluated using phase-contrast microscopy as an indicator of hepatocyte cell health (Tyson & Green, 1987). Cultures for each treatment group (i.e., media, vehicle [0.2% DMSO], positive control inducers [multiple concentrations], and the ToxCast chemicals [multiple concentrations]) were observed and cell morphology was assessed relative to vehicle control cultures at each harvest time point (0, 6, 24, or 48 h). […] Images were evaluated at the conclusion of the study to assess changes in cell integrity and account for the effects of chemical exposure on uncharacteristic changes in concentration-dependent gene expression profiles. The results from these determinations of apparent cytotoxicity were annotated (yes/no) alongside the corresponding qNPA data for reference.At the conclusion of each treatment period, hepatocyte cultures (96-well) were washed with 1 volume of HBSS, lysed by addition of 25 ul ArrayPlate lysis buffer (HTG, Tucson, AZ), and 70 ul/well of Denaturation Oil, denatured by incubation at 95C for 10 min, and frozen at approximately -70C until analysis by nuclease protection assay (qNPA) (Roberts et al., 2007). For qNPA analysis, cell lysates were thawed at 50C for approximately 30 min, qNPA probes were added, and samples were incubated at 95C for 10 min to begin the detection process by denaturing the target RNA, dissociating the duplexes and secondary structure hybridization. At the conclusion of the hybridization period, S1 nuclease reagent was added to each sample to digest all nonprotected nucleotides at 50C for 60-90 min. […]
On to `CCOP(=S)(OCC)Oc1ccc2c(C)c(Cl)c(=O)oc2c1`, for which the molecule was classed as inactive.
With `C#CC(C)(C)NC(=O)c1cc(Cl)cc(Cl)c1`, the outcome was inactive.
Take `CN(C)C(=O)Nc1cccc(C(F)(F)F)c1`: the molecule was called inactive.
For `CSC1=N[C@@](C)(c2ccccc2)C(=O)N1Nc1ccccc1` the value was “inactive”.
In the case of `CC(C)N(C(=O)SCC(Cl)=C(Cl)Cl)C(C)C`, the outcome was inactive.
Turning to `CNc1cnn(-c2cccc(C(F)(F)F)c2)c(=O)c1Cl`, the outcome was inactive.
On to `CCOP(=O)(OCC)Oc1cc(C)nc(C(C)C)n1`, for which the molecule was called inactive.
Consider `CC(C)=CC1C(C(=O)OCN2C(=O)C3=C(CCCC3)C2=O)C1(C)C` (stereo not given), for which the molecule was classed as inactive.
For `CCCSP(=O)(OCC)SCCC` the value was “inactive”; for `CCC(CC)Nc1c([N+](=O)[O-])cc(C)c(C)c1[N+](=O)[O-]`, “inactive”; for `S=C1NCCN1`, “inactive”.
In the case of `C[Si](Cn1cncn1)(c1ccc(F)cc1)c1ccc(F)cc1`, the molecule was classed as inactive.
For `CCC(=O)Nc1ccc(Cl)c(Cl)c1`, the molecule was called inactive.
Regarding `CCOP(=S)(OCC)Oc1cc(C)nc(C(C)C)n1`, the call was inactive.
Take `COc1cccc(C(=O)NN(C(=O)c2cc(C)cc(C)c2)C(C)(C)C)c1C`: the outcome was inactive.
For `COP(=O)(OC)OC(Br)C(Cl)(Cl)Br` (stereo not given) the value was “inactive”.
With `CCOC(=O)CC(SP(=O)(OC)OC)C(=O)OCC` (stereo not given), the outcome was inactive.
As to `COc1cc(OC)nc(Sc2cccc(Cl)c2C(=O)O)n1`, the result was inactive.
As to `CCNc1nc(Cl)nc(NC(C)(C)C#N)n1`, the result was inactive.
For `CCc1cccc(C)c1N(C(=O)CCl)C(C)COC` (stereo not given) the value was “inactive”.
The same measure for `CNC(=O)ON=C(C)SC`: “inactive”; for `CCOP(=S)(OCC)SCCSCC`: “inactive”.
The same measure for `Cc1ccn2nc(S(=O)(=O)Nc3c(F)cccc3F)nc2n1`: “inactive”.
`CC1=NNC(=O)N(/N=C/c2cccnc2)C1`: the result was inactive.
On to `CN(C)NC(=O)CCC(=O)O`, for which the outcome was inactive.
In the case of `CSc1nc(NC(C)C)nc(NC(C)C)n1`, the molecule was called inactive.
Take `CCc1cnc(C2=NC(C)(C(C)C)C(=O)N2)c(C(=O)O)c1` (stereo not given): the call was inactive.
For `CCOP(=S)(OCC)OC(Cl)C(Cl)(Cl)Cl` (stereo not given) the value was “inactive”.
Take `Nc1nc(N)nc(NC2CC2)n1`: the call was inactive.
On to `COP(=O)(NC(C)=O)SC` (stereo not given), for which the molecule was classed as inactive.
The same measure for `CCCOCC(=Nc1ccc(Cl)cc1C(F)(F)F)n1ccnc1`: “inactive”; for `CCOC(=O)COc1cc(-c2nn(C)c(OC(F)F)c2Cl)c(F)cc1Cl`: “inactive”.
For `CN1COCN(Cc2cnc(Cl)s2)C1=N[N+](=O)[O-]`, the call was inactive.
For `CCCCOC(=O)c1ccccc1C(=O)O`, the molecule was called inactive.
Regarding `N#CSCSC#N`, the molecule was classed as inactive.
In the case of `C[N+]1(C)CCCCC1`, the molecule was classed as inactive.
The same measure for `CC(Oc1cccc(Cl)c1)C(=O)O` (stereo not given): “inactive”.
The same measure for `COc1ccc(C(=CC(=O)N2CCOCC2)c2ccc(Cl)cc2)cc1OC`: “inactive”; for `CCOP(=S)(OCC)Oc1ccc([N+](=O)[O-])cc1`: “inactive”; for `CCOP(=O)(SC(C)CC)N1CCSC1=O` (stereo not given): “inactive”.
